According to PubChem BioAssay (EPA / NIEHS):
Results filed as inconclusive are left out. Calls of active or inactive are those of the source. How the source made its calls, unless noted: active means hit-call score of the fitted dose curve at least 0.9, where 1 is the maximum; inconclusive means response in the unintended direction; inactive means score below 0.9.

Columns and labels:
[1] = test system: DIO2 (gene 1734); assay: CCTE_GLTED_hDIO2: CCTE's human Deiodinase 2 (DIO2) Inhibition Assay, Great Lakes Toxicology and Ecology Division (GLTED) Lab (AID 2284050)
In short: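 Cell-free human DIO2 enzyme was incubated with test chemical for 3 h; iodide liberated from substrate was then quantified by the Sandell-Kolthoff reaction (absorbance), run in triplicate. Loss of signal versus DMSO baseline indicated inhibition.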

[2] = test system: DIO3 (gene 1735); assay: CCTE_GLTED_hDIO3: CCTE's human Deiodinase 3 (DIO3) Inhibition Assay, Great Lakes Toxicology and Ecology Division (GLTED) Lab (AID 2284055);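 on AC50: potency is for inhibition seen as loss of released iodide signal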
In short: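 Cell-free assay with human DIO3 enzyme produced by adenovirus expression; enzyme incubated with test chemical for 3 hours. Liberated iodide then measured by Sandell-Kolthoff absorbance; loss of signal versus DMSO baseline indicates inhibition, run in triplicate.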

[3] = CCTE_Shafer_MEA_acute_AB: CCTE's Alamar Blue Assay for Cytotoxicity in the Neural Acute Assay, Shafer Lab (AID 2284069);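 further: active compounds lower the viability signal compared with DMSO wells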
In short: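 Metabolic activity in chemically exposed rat cortical neurons (MEA cultures, day 13/15 post-plating) measured via CellTiter Blue resazurin reduction, 544/590 nm fluorescence; fitted relative to DMSO, with signal loss indicating reduced viability.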

[4] = CCTE_Shafer_MEA_acute_LDH: CCTE's Lactate Dehydrogenase Assay for Cytotoxicity in the Neural Acute Assay, Shafer Lab (AID 2284086);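 further: active means LDH release rises above DMSO vehicle level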
In short: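 Primary rat cortical neurons on 48-well MEA plates, treated on day 13 or 15 post-plating. After the 40-min recording with compound, medium LDH release was read by absorbance at 490 nm. Gain of signal was fitted against DMSO negative control.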

[5] = CCTE_Shafer_MEA_dev_burst_rate: CCTE's Neural Network Formation Assay for Burst Rate, Shafer Lab (AID 2284042; active means hit-call score of the fitted dose curve at least 0.9, where 1 is the maximum; inactive means score below 0.9)
In short: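 Cells plated, treated day 0; recorded DIV 5, 7, 9, 12; fed and re-treated DIV 5, 9. Endpoint: bursts per recording time, active-electrode well mean, trapezoidal AUC, fitted in decreasing direction against DMSO baseline.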

[6] = CCTE_Shafer_MEA_dev_bursting_electrodes_number: CCTE's Neural Network Formation Assay for Number of Bursting Electrodes, Shafer Lab (AID 2284043);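 on AC50: potency is for loss of bursting electrodes relative to DMSO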
In short: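 Primary rat cortical neurons were cultured on PEI-coated 48-well MEA plates (16 electrodes/well) and exposed from plating through day 12, with compound renewed at feeds on DIV 5 and 9. Electrodes bursting ≥1 per 2 min were counted on DIV 5, 7, 9, 12; trapezoidal AUC taken.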

[7] = CCTE_Shafer_MEA_dev_per_burst_interspike_interval: CCTE's Neural Network Formation Assay for Burst Interspike Interval, Shafer Lab (AID 2284044; active means hit-call score of the fitted dose curve at least 0.9, where 1 is the maximum; inactive means score below 0.9)
In short: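 Readout is the average time between spikes inside single-electrode bursts, taken as a well mean across bursting electrodes. Cortical neurons from rat developed networks on MEA plates under continuous 12-day exposure; recordings on days 5, 7, 9 and 12 were integrated by trapezoidal AUC.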

[8] = CCTE_Shafer_MEA_dev_burst_duration_mean: CCTE's Neural Network Formation Assay for Mean Burst Duration, Shafer Lab (AID 2284045; active means hit-call score of the fitted dose curve at least 0.9, where 1 is the maximum; inactive means score below 0.9)
In short: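 Primary rat cortical neurons on PEI-coated 16-electrode MEA wells, exposed from plating through day 12 with compound renewed at DIV 5 and 9; spontaneous activity recorded days 5, 7, 9, 12. Well-mean burst duration collapsed as trapezoidal AUC, fitted for loss versus DMSO.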

[9] = CCTE_Shafer_MEA_dev_interburst_interval_mean: CCTE's Neural Network Formation Assay for Mean Interburst Interval, Shafer Lab (AID 2284046; active means hit-call score of the fitted dose curve at least 0.9, where 1 is the maximum; inactive means score below 0.9;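 further: well-mean interburst interval of bursting electrodes as AUC over four recording days; curve fitted for decrease in interburst interval relative to DMSO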)
In short: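 Developing rat cortical networks on 48-well MEAs receive compound from the day of plating. Burst intervals from each active electrode are averaged per well, and AUC over the recording days is fitted in the negative direction against DMSO.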

[10] = CCTE_Shafer_MEA_dev_inter_network_spike_interval_mean: CCTE's Neural Network Formation Assay for Mean Inter-network Spike Interval, Shafer Lab (AID 2284047; active means hit-call score of the fitted dose curve at least 0.9, where 1 is the maximum; inactive means score below 0.9;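 on AC50: potency for a decrease in mean inter-network spike interval below DMSO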)
In short: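 Rat cortical cultures, 1.5 x 10^5 cells/well on 48-well MEA plates; continuous exposure days 0–12, medium and compound refreshed DIV 5, 9. Mean time between consecutive network-spike peaks; AUC across DIV 5/7/9/12; DMSO baseline, negative fitting direction.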

[11] = CCTE_Shafer_MEA_dev_network_spike_number: CCTE's Neural Network Formation Assay for Number of Network Spikes, Shafer Lab (AID 2284048; active means hit-call score of the fitted dose curve at least 0.9, where 1 is the maximum; inactive means score below 0.9)
In short: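 Primary rat cortical neurons were seeded at 1.5 x 10^5 cells/well on PEI-coated 16-electrode MEA wells with laminin, exposed from plating day 0, compound renewed at DIV 5 and 9. Network spikes were recorded on days 5, 7, 9, 12 and summarized as trapezoidal AUC versus DMSO.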

[12] = CCTE_Shafer_MEA_dev_network_spike_peak: CCTE's Neural Network Formation Assay for Mean Number of Electrodes in Network Spike, Shafer Lab (AID 2284049; active means hit-call score of the fitted dose curve at least 0.9, where 1 is the maximum; inactive means score below 0.9;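 on AC50: fitted for loss of signal meaning fewer electrodes in network spikes than DMSO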)
In short: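 Continuous 12-day exposure of rat cortical cultures, starting at plating, on MEA plates. Endpoint: electrodes participating in network-spike peaks, AUC across DIV 5–12, DMSO as negative control.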

[13] = CCTE_Shafer_MEA_dev_per_network_spike_spike_number_mean: CCTE's Neural Network Formation Assay for Mean Number of Spikes in a Network Spike, Shafer Lab (AID 2284053; active means hit-call score of the fitted dose curve at least 0.9, where 1 is the maximum; inactive means score below 0.9)
In short: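 Continuous twelve-day exposure of developing rat cortical networks grown over 16 microelectrodes per well; spontaneous firing is captured at four time points, and the per-network-spike spike number is integrated over development by trapezoidal AUC.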

[14] = CCTE_Shafer_MEA_dev_LDH: CCTE's Lactate Dehydrogenase Assay for Cytotoxicity in the Neural Network Formation Assay, Shafer Lab (AID 2284068);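 further: exposure for twelve days from plating with re-dosing on DIV 5 and 9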
In short: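 Cytotoxicity companion to network-formation recordings: rat cortical neurons received compound over 12 days of development, re-dosed at DIV 5 and 9 feeds. Viability was inferred from LDH enzyme activity relative to DMSO.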

[15] = CCTE_Shafer_MEA_dev_AB: CCTE's Alamar Blue Assay for Cytotoxicity in the Neural Network Formation Assay, Shafer Lab (AID 2284083);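 further: twelve days of exposure from plating with re-dosing on DIV 5 and 9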
In short: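 Fluorescent resazurin reduction serves as the viability read-out, with DMSO as negative control and baseline. Cells were primary rat cortical neurons grown on MEA plates and dosed from day 0 to day 12, treatment renewed on DIV 5 and 9.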

[16] = CCTE_Shafer_MEA_dev_correlation_coefficient_mean: CCTE's Neural Network Formation Assay for Mean Correlation Coefficient, Shafer Lab (AID 2284093; active means hit-call score of the fitted dose curve at least 0.9, where 1 is the maximum; inactive means score below 0.9)
In short: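 Read-out: well-mean correlation coefficient of spike trains between electrode pairs, collapsed over four recording days as trapezoidal area-under-the-curve. Developing rat cortical neuron networks grown on MEAs received test chemical continuously from plating.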

[17] = UKN2_HCS_IMR90_neural_migration: University of Konstanz (UKN) Leist Lab Neural Crest Cell Migration Assay in human induced IMR90 Pluripotent Stem Cells (UKN2) (AID 2284204; active means hit-call score of the fitted dose curve at least 0.9, where 1 is the maximum; inactive means score below 0.9); details: actives raise or lower the signal
In short: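 iPSC-derived IMR90 neural crest cells on PLO/laminin/fibronectin were seeded around silicone stoppers; after stopper removal, migration in N2-S medium with EGF and FGF ran 24 h before 24 h chemical exposure. Calcein-AM/Hoechst high-content imaging; bidirectional fit versus DMSO.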

Measured: AC50

C[C@]12C=CC3=C4CCC(=O)C=C4CC[C@H]3[C@@H]1CC[C@@H]2O
active: [1] 100 µM | [2] 23.5 µM

O=C(N[C@H](c1ccccc1)[C@@H]1CN2CCC1CC2)c1c(Cl)ccc(C(F)(F)F)c1Cl
inactive: [3] | [4]

C1=Cc2cccc3cccc1c23
not listed: [1] | [2] | [3] | [4] | [17]
inactive: all other assays above

c1ccc(N=Nc2ccccc2)cc1
inactive: [3] | [4]

Cc1cc(N=Nc2ccccc2C)ccc1N
inactive: [3] | [4]

CCN(CC)N=O
inactive: [3]

Oc1ccc2ccc3cccc4ccc1c2c34
active: [1] 100 µM | [2] 61.4 µM

ClCCOCCCl
inactive: [1] | [2] | [3] | [4]

O=[N+]([O-])c1ccc(Oc2ccc(Cl)cc2Cl)cc1
inactive: [3]

Cc1ccc(N)c(N)c1
inactive: [3] | [4]

c1ccc(NNc2ccccc2)cc1
inactive: [3]

OCCOCCO
active: [10] 24.5 µM
inactive: [5] | [6] | [7] | [8] | [9] | [11] | [12] | [13] | [16]

Nc1cc(Cl)cc(C(=O)O)c1Cl
not listed: [1] | [2] | [3] | [4] | [15] | [17]
inactive: all other assays above

O=Cc1ccco1
inactive: [3] | [4]

CCC(C)c1ccc(O)cc1 (stereo not given)
inactive: [3] | [4]

CC(C)(OOC(C)(C)c1ccccc1)c1ccccc1
inactive: [3] | [4]

CCCCOC(=O)c1ccccc1C(=O)OCc1ccccc1
active: [6] 50.5 µM | [12] 15.2 µM
not listed: [1] | [2] | [14]
inactive: all other assays above

CCN(CC)CCO
inactive: [3] | [4]

O=[N+]([O-])C(Br)(CO)CO
active: [3] 26.9 µM
